We go through 52 molecules from ChEMBL document CHEMBL3988442, “University of Dundee, Small-Polar-MMV Screening Library” (2021).

Out of some 48,000 compounds screened, about 13,000 (27%) showed an effect of 50% or more. This is one part of the list.

This test deals with Wolbachia pipientis. Nature of the test: Anti-Wolbachia Cell-Based Screen. The note with it: 5 µM. Set-up: scale not given: in the data most compounds retested in dose-response had high values. The class given is functional.
As for `CC(C)CCNc1nnc(C(C)C)s1`, the “Percent Effect” value was -2.433%.

For `COc1ccc(C[C@H]2CN(Cc3ccoc3)CC[C@H]2OC)cc1.O=C(O)C(F)(F)F`, the “Percent Effect” value was determined as 63.46%.

Consider `CCC[C@H]1CN(CCS(C)(=O)=O)C[C@@H]1NC(=O)c1cc(CC)on1`, for which the “Percent Effect” value is recorded as 21.57%.

Consider `c1cnn([C@@H]2CN(Cc3nccs3)[C@@H]3CCCO[C@@H]32)c1`, for which the “Percent Effect” value is reported as -0.08077%.

With `Cc1nn(C)c2nc(NC(C)c3n[nH]c(=O)[nH]3)sc12` (configuration not stated), the “Percent Effect” value is on record as 96.4%.

Consider `CN(Cc1noc(C2CC2)n1)C1CCN(Cc2ccncc2)C1` (configuration not stated), for which the “Percent Effect” value is given as -0.4709%.

With `CC1c2ncc(Cn3cncn3)n2CCN1C(=O)c1ccsc1` (configuration not stated), the “Percent Effect” value is reported as 106%.

For the molecule `Cn1ncc2c(=O)[nH]c(CN3CCCc4cc(F)cc(F)c43)nc21`, the “Percent Effect” value is on record as -18.5%.

As to `O=C(NCC(F)F)N1CCC(n2ccc(C(F)(F)F)n2)CC1`, the “Percent Effect” value is recorded as 4.357%.

Turning to `Cn1cccc1CCC(=O)N1CCC2(CC1)c1ccccc1CC2O` (configuration not stated), the “Percent Effect” value is given as 8.573%.

For the molecule `COc1cc(CN2CCCCCC2c2cccs2)cc(OC)c1OC` (configuration not stated), the “Percent Effect” value is given as 88.88%.

On to `CC(=O)N1CCCCC1c1cc(C(=O)N2CCOCC2)[nH]n1` (configuration not stated), for which the “Percent Effect” value was -8.904%.

Consider `COc1ncccc1C1CC(=O)NCc2nc3ccccn3c21` (configuration not stated), for which the “Percent Effect” value is -11.47%.

For `CC(C)(C)c1noc(CN2CCN(C(=O)c3ccco3)CC2)n1`, the “Percent Effect” value is listed as -32.87%.

On to `COC(=O)c1cccc2nc([C@H]3CCN(C4CCN(C)CC4)C3)oc12`, for which the “Percent Effect” value was -2.242%.

On to `COCCN1C[C@@H]2CN(Cc3cccc(F)c3)CCC[C@]2(C(=O)O)C1.O=C(O)C(F)(F)F.O=C(O)C(F)(F)F`, for which the “Percent Effect” value was 4.566%.

With `CC(C)c1cc(NCC(O)CO)n2nccc2n1` (configuration not stated), the “Percent Effect” value was 7.798%.

As for `O=C(CCOCC(F)(F)F)N1CCCC1c1noc(C2CC2)n1` (configuration not stated), the “Percent Effect” value is 110.3%.

Regarding `CC(C)n1cc(CN2CCCN(C(=O)c3nccnc3N)CC2)cn1`, the “Percent Effect” value amounted to -14.33%.

As for `CN(C)C(=O)c1ccc(NCCNc2ccc3ccccc3n2)nc1`, the “Percent Effect” value is listed as -5.082%.

Turning to `O=c1ccc2c(n1CC1CC1)CCN(c1ncccn1)CC2`, the “Percent Effect” value was 91.07%.

For `CN1CCN([C@@H]2CCN(C(N)=O)[C@H]2Cc2ccccc2)CC1`, the “Percent Effect” value was -47.59%.

As for `CCCN(C(=O)CCS(=O)(=O)Cc1ccccc1)c1cccc(C)c1`, the “Percent Effect” value is listed as -47.75%.

With `Cc1cnn(C2CCCN(C(=O)c3ccc(NC4CC4)nc3)C2)c1` (configuration not stated), the “Percent Effect” value turned out to be 77.38%.

`Cc1ccccc1CN(C)C(=O)CCc1nc(-c2nnc[nH]2)no1`: the “Percent Effect” value turned out to be 4.436%.

Consider `CC(NCc1ccc(F)cc1)c1ccc(S(C)(=O)=O)cc1` (configuration not stated), for which the “Percent Effect” value is reported as 8.945%.

Take `O=C(CSCc1ccccn1)N(Cc1ccsc1)C1CC1`: the “Percent Effect” value is reported as -10.63%.

Regarding `COc1ccc(CCC(=O)N2CCCC2Cn2cc(C)cn2)cc1F` (configuration not stated), the “Percent Effect” value is reported as -0.1438%.

For the molecule `COc1c(CNCc2ccccc2CN2CCOCC2)c(C)nn1C`, the “Percent Effect” value is listed as 9.735%.

In the case of `CC(=O)Nc1nc(C(=O)N2CCCC(c3cc(C)[nH]n3)C2)cs1` (configuration not stated), the “Percent Effect” value is recorded as -0.9316%.

Consider `CN(C)c1ccc(NC(=O)N2CCCCC2c2ncc[nH]2)cn1` (configuration not stated), for which the “Percent Effect” value stood at 3.844%.

For `Cc1c(Br)cccc1C(=O)NCC1CCCNC1.Cl` (configuration not stated), the “Percent Effect” value was 0.4435%.

In the case of `CC1CN(CC(=O)N2CCCC2)CCN1c1ccc2nncn2n1` (configuration not stated), the “Percent Effect” value worked out at -2.378%.

As for `CC(C)N1CCC(C(=O)N2CCCN(c3ccccc3)CC2)CC1`, the “Percent Effect” value is listed as 106.5%.

Consider `CN(Cc1cccc(F)c1)C(=O)CN1CCCC(Cn2cncn2)C1` (configuration not stated), for which the “Percent Effect” value was 16.73%.

As to `CCN(CC)C(=O)CN1CCC(c2nc(C)c3c(n2)N(C)CCC3)CC1`, the “Percent Effect” value turned out to be 126.4%.

In the case of `COc1ccc(CN2CCCCCC2c2cccs2)c(O)c1` (configuration not stated), the “Percent Effect” value came to 114.4%.

For `Cc1nc[nH]c1CN1CCC(C2CCN(CCc3ccccc3)C2)CC1` (configuration not stated), the “Percent Effect” value was -8.62%.

Regarding `CN1[C@@H](c2ccccc2)[C@@H](C(=O)NCc2ccccn2)C[C@@]1(C)C(=O)O`, the “Percent Effect” value is recorded as 4.83%.

For `CCC(OC)C(=O)N1CCC2(CC1)c1nc[nH]c1CCN2S(C)(=O)=O` (configuration not stated), the “Percent Effect” value is reported as -9.741%.

As for `O=C(c1c(F)cccc1Br)N1CCCOCC1`, the “Percent Effect” value was -0.116%.

On to `CC(=O)NCC(=O)N1CCN(Cc2cccnc2)c2ncccc2C1`, for which the “Percent Effect” value was -23.25%.

With `CN1CCN(C(=O)c2cccn2C)Cc2cccnc21`, the “Percent Effect” value came to 105.6%.

For `C[C@@H]1C[C@H]2CN(C(=O)C3=CCCC3)C[C@H]2O1`, the “Percent Effect” value was determined as -41.87%.

`Cn1ccnc1SCCNC(=O)CC1CCc2ccccc21` (configuration not stated): the “Percent Effect” value is listed as -4.259%.

Regarding `Cc1c(C(=O)NCCC(=O)N2CCCC2)cccc1-c1ccccn1`, the “Percent Effect” value turned out to be 102.1%.

With `COCC(=O)N1CCN(S(=O)(=O)c2ccccc2)[C@H]2CS(=O)(=O)C[C@H]21`, the “Percent Effect” value is 117.3%.

As to `Cc1nc(C2CCCNC2)cc(N2CCc3nc(N)sc3C2)n1` (configuration not stated), the “Percent Effect” value is -10.94%.

Turning to `CC(C)Oc1ccc(-c2csc(Cn3ccc(=O)[nH]c3=O)n2)cc1`, the “Percent Effect” value is -3.236%.

Regarding `Cn1c(=O)[nH]c2cc(C(=O)OCC(F)F)ccc21`, the “Percent Effect” value was found to be -3.927%.

Take `NC(=O)COc1ccc(C2NC(=O)CN2Cc2ccc(Br)cc2)cc1` (configuration not stated): the “Percent Effect” value is recorded as 110.3%.

In the case of `CN(Cc1ccc(F)cc1)Cc1nc(-c2cnccn2)no1`, the “Percent Effect” value was -0.4176%.
